Common to all, as to assay: cell viability relative to vehicle control; higher = less cytotoxic
What all share (conditions): 10 µM

One test concerns K562. A digest of the protocol: (§1)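 Four leukaemia lines, as CRISPR-edited mutant clones and isogenic wild-type clones, were tested against Selleck bioactive, kinase and epigenetic probe libraries after removal of identity-inconsistent compounds. Cells were exposed to a single 10 µM dose for 48 h, and CellTiter-Glo luminescence was then read. Viability was calculated relative to the on-plate vehicle control.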

A further test relates to MARIMO. In a few lines:
as §1

A further test deals with MOLM14. In a few lines:
as §1

For a further test, the system named is OCI-AML2. In a few lines:
as §1

Several values for one entry are separate records, joined by “and”; a condition that tells them apart may be missing. Equal values may be shown once.

For orientation: cell viability means a read-out of living cells in per cent, often relative to untreated cells. Regarding `Cc1cc(C(N)=O)ccc1-n1c(CCC(=O)O)ccc1-c1ccc(-n2ccnc2)cc1`, the cell viability in the test on K562 (SRSF2 genotype: SRSF2 P95H/wt) is 101% and 109%; with K562 (SRSF2 genotype: SRSF2 wt/wt), 108%; in the test with MARIMO (SRSF2 genotype: SRSF2 P95H/wt), 105%; with MARIMO (SRSF2 genotype: SRSF2 wt/wt), 98%; in the test with MOLM14 (SRSF2 genotype: SRSF2 P95H/wt) it was 105%; in the test with MOLM14 (SRSF2 genotype: SRSF2 wt/wt) it was 108%. Besides, the cell viability was determined as 109% in the test on OCI-AML2 (SRSF2 genotype: P95H/wt) and 124% in the test on OCI-AML2 (SRSF2 genotype: wt/wt).
Regarding `Cc1oc2nc3c(c(NC(=O)CN4CCCC4=O)c2c1C)CCCC3` [Coluracetam], the cell viability in the test on K562 (SRSF2 genotype: SRSF2 P95H/wt) is 95.4% and 96.3%; in the test with K562 (SRSF2 genotype: SRSF2 wt/wt), 105%; in the test with MARIMO (SRSF2 genotype: SRSF2 P95H/wt), 93.7%; with MARIMO (SRSF2 genotype: SRSF2 wt/wt), 104%; in the test on MOLM14 (SRSF2 genotype: SRSF2 P95H/wt), 103%; in the test on MOLM14 (SRSF2 genotype: SRSF2 wt/wt) it was 103%. Also, the cell viability in the test with OCI-AML2 (SRSF2 genotype: P95H/wt) is 94.9%; in the test with OCI-AML2 (SRSF2 genotype: wt/wt) it was 99.4%.
With `COC(=O)C1=C(C)NC(C)=C(C(=O)OC(C)C)C1c1cccc2nonc12` (stereo not drawn) [Isradipine (Dynacirc)], the cell viability with K562 (SRSF2 genotype: SRSF2 P95H/wt) was 95.3% and 96.5%; in the test on K562 (SRSF2 genotype: SRSF2 wt/wt), 97.3%; in the test with MARIMO (SRSF2 genotype: SRSF2 P95H/wt), 99.4%; in the test on MARIMO (SRSF2 genotype: SRSF2 wt/wt), 103%; with MOLM14 (SRSF2 genotype: SRSF2 P95H/wt), 101%; in the test with MOLM14 (SRSF2 genotype: SRSF2 wt/wt), 100%. In addition, the cell viability in the test on OCI-AML2 (SRSF2 genotype: P95H/wt) came out at 93.2%; in the test on OCI-AML2 (SRSF2 genotype: wt/wt), 99.5%.
Consider `C=CCc1cc(OC)c(OC)c(OC)c1` [Elemicin], for which the cell viability in the test on K562 (SRSF2 genotype: SRSF2 P95H/wt) is 106% and 105%; with K562 (SRSF2 genotype: SRSF2 wt/wt), 113%; with MARIMO (SRSF2 genotype: SRSF2 P95H/wt), 111%; with MARIMO (SRSF2 genotype: SRSF2 wt/wt) it was 104%; with MOLM14 (SRSF2 genotype: SRSF2 P95H/wt), 105%; in the test on MOLM14 (SRSF2 genotype: SRSF2 wt/wt), 109%. Besides, the cell viability in the test with OCI-AML2 (SRSF2 genotype: P95H/wt) is 109%; in the test on OCI-AML2 (SRSF2 genotype: wt/wt) it was 123%.
Turning to `COc1cc(C2Oc3cc([C@H]4Oc5cc(O)cc(O)c5C(=O)[C@@H]4O)ccc3OC2CO)ccc1O` (stereo partly drawn) [Silibinin (Silybin)], the cell viability in the test on K562 (SRSF2 genotype: SRSF2 P95H/wt) is 95% and 94%; in the test with K562 (SRSF2 genotype: SRSF2 wt/wt) it was 92.2%; in the test with MARIMO (SRSF2 genotype: SRSF2 P95H/wt), 97.5%; in the test on MARIMO (SRSF2 genotype: SRSF2 wt/wt), 110%; with MOLM14 (SRSF2 genotype: SRSF2 P95H/wt), 98.8%; in the test on MOLM14 (SRSF2 genotype: SRSF2 wt/wt), 98.4%. Moreover, the cell viability with OCI-AML2 (SRSF2 genotype: P95H/wt) amounted to 104%; in the test with OCI-AML2 (SRSF2 genotype: wt/wt), 116%.
Regarding `CC(=O)Oc1cccc2ccccc12` [1-Naphthyl acetate], the cell viability with K562 (SRSF2 genotype: SRSF2 P95H/wt) is 90.4% and 85.3%; in the test with K562 (SRSF2 genotype: SRSF2 wt/wt), 95.8%; in the test with MARIMO (SRSF2 genotype: SRSF2 P95H/wt), 92.4%; with MARIMO (SRSF2 genotype: SRSF2 wt/wt), 97.5%; with MOLM14 (SRSF2 genotype: SRSF2 P95H/wt), 93.7%; with MOLM14 (SRSF2 genotype: SRSF2 wt/wt), 93.8%. The cell viability in the test on OCI-AML2 (SRSF2 genotype: P95H/wt) turned out to be 93.3%; in the test on OCI-AML2 (SRSF2 genotype: wt/wt), 90.8%.
For the molecule `COc1cc2ncc(-c3ccccc3)nc2cc1OC` [Tyrphostin AG 1296 (AG 1296)], the cell viability in the test with K562 (SRSF2 genotype: SRSF2 P95H/wt) was 90.3% and 94.9%; with K562 (SRSF2 genotype: SRSF2 wt/wt), 93%; in the test with MARIMO (SRSF2 genotype: SRSF2 P95H/wt), 81.5%; with MARIMO (SRSF2 genotype: SRSF2 wt/wt), 82.2%; with MOLM14 (SRSF2 genotype: SRSF2 P95H/wt), 48.2%; in the test on MOLM14 (SRSF2 genotype: SRSF2 wt/wt), 56%. Also, the cell viability in the test on OCI-AML2 (SRSF2 genotype: P95H/wt) came out at 69.5%; in the test on OCI-AML2 (SRSF2 genotype: wt/wt), 65.6%.
As to `CC(=O)OCC(=O)[C@@]1(O)CC[C@H]2[C@@H]3CCC4=CC(=O)CC[C@]4(C)[C@H]3C(=O)C[C@@]21C` [Cortisone acetate (Cortone)], the cell viability with K562 (SRSF2 genotype: SRSF2 P95H/wt) is 110% and 108%; in the test with K562 (SRSF2 genotype: SRSF2 wt/wt), 118%; in the test with MARIMO (SRSF2 genotype: SRSF2 P95H/wt), 118%; with MARIMO (SRSF2 genotype: SRSF2 wt/wt), 109%; with MOLM14 (SRSF2 genotype: SRSF2 P95H/wt), 112%; in the test with MOLM14 (SRSF2 genotype: SRSF2 wt/wt) it was 112%. The cell viability with OCI-AML2 (SRSF2 genotype: P95H/wt) came to 117%; in the test on OCI-AML2 (SRSF2 genotype: wt/wt), 109%.
In the case of `CC(C)(C)C(O)/C=C/c1ccc2c(c1)OCO2` (stereo not drawn) [Stiripentol], the cell viability was 105% and 95.5% in the test with K562 (SRSF2 genotype: SRSF2 P95H/wt); 101% with K562 (SRSF2 genotype: SRSF2 wt/wt); 94.5% in the test with MARIMO (SRSF2 genotype: SRSF2 P95H/wt); 108% with MARIMO (SRSF2 genotype: SRSF2 wt/wt); 100% in the test on MOLM14 (SRSF2 genotype: SRSF2 P95H/wt); 107% in the test on MOLM14 (SRSF2 genotype: SRSF2 wt/wt). In addition, the cell viability in the test with OCI-AML2 (SRSF2 genotype: P95H/wt) is 95.3%; in the test with OCI-AML2 (SRSF2 genotype: wt/wt) it was 100%.
Regarding `CC(=O)OCC(=O)[C@@]12OC(C)(C)O[C@@H]1C[C@H]1[C@@H]3C[C@H](F)C4=CC(=O)C=C[C@]4(C)[C@@]3(F)[C@@H](O)C[C@@]12C` [Fluocinonide (Vanos)], the cell viability in the test with K562 (SRSF2 genotype: SRSF2 P95H/wt) was 100% and 105%; in the test with K562 (SRSF2 genotype: SRSF2 wt/wt), 108%; with MARIMO (SRSF2 genotype: SRSF2 P95H/wt) it was 110%; in the test with MARIMO (SRSF2 genotype: SRSF2 wt/wt), 106%; in the test on MOLM14 (SRSF2 genotype: SRSF2 P95H/wt), 107%; with MOLM14 (SRSF2 genotype: SRSF2 wt/wt), 94.8%. Besides, the cell viability with OCI-AML2 (SRSF2 genotype: P95H/wt) amounted to 111%; in the test with OCI-AML2 (SRSF2 genotype: wt/wt), 117%.
Turning to `Cc1nc(C(=O)NCC(=O)O)c(O)c2ccc(Oc3ccccc3)cc12` [Roxadustat (FG-4592)], the cell viability in the test with K562 (SRSF2 genotype: SRSF2 P95H/wt) was 89.4% and 79.4%; in the test on K562 (SRSF2 genotype: SRSF2 wt/wt), 85.7%; in the test with MARIMO (SRSF2 genotype: SRSF2 P95H/wt), 79.1%; in the test on MARIMO (SRSF2 genotype: SRSF2 wt/wt), 82.7%; with MOLM14 (SRSF2 genotype: SRSF2 P95H/wt), 88.5%; in the test with MOLM14 (SRSF2 genotype: SRSF2 wt/wt), 84.3%. Moreover, the cell viability with OCI-AML2 (SRSF2 genotype: P95H/wt) was found to be 83.9%; with OCI-AML2 (SRSF2 genotype: wt/wt), 87.5%.

The values are drawn from the supplement of paper PMC10981050.
